Test results published in PubChem BioAssay (Tox21).
Results filed as inconclusive are left out. Active and inactive are the calls of the source. Unless noted, the call rests on the fitted dose curve; in most records, active means well fitted curve in the direction sought with a large enough effect in the repeat runs; inconclusive means weak or mixed curves; inactive means no such curve, though single readings can be large; an effect the other way counts as inactive or inconclusive.

What was measured:
[1] = A CellTox Green Cytotoxicity Assay to monitor cytotoxicity in HepG2 cells - 0 hour (AID 1224882); further: nearly all actives have a fitted effect of over 35% in size
Summary of the method: (§1)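 Fluorescent DNA-binding dye, 600 HepG2 cells/well, 5 h preincubation then compound in DMSO; same plates read at 0–40 h, 37 C.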

[2] = A CellTox Green Cytotoxicity Assay to monitor cytotoxicity in HepG2 cells - 32 hour (AID 1224883); further: nearly all actives have a fitted effect of over 50% in size; further: potency means the concentration at half of the fitted maximal effect
Summary of the method: as §1

[3] = A CellTox Green Cytotoxicity Assay to monitor cytotoxicity in HEK293 cells - 8 hour (AID 1224884); further: nearly all actives have a fitted effect of over 35% in size
Summary of the method: (§2)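 Homogeneous no-lysis format: HEK293 cell suspension mixed with CellTox Green reagent, seeded, incubated 5 h at 37 C/5% CO2, then dosed by pintool with compound in DMSO.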

[4] = qHTS RealTime-Glo MT Cell Viability Assay in HepG2 cells - 16 hour (AID 1224885); further: nearly all actives have a fitted effect of over 50% in size
Summary of the method: (§3)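 Cell number in HepG2 cultures estimated from NanoLuc luminescence generated by metabolic reduction of a prosubstrate by living cells. The homogeneous, nonlytic format allowed repeated reads at 0, 8, 16, 24, 32 and 40 h of compound exposure.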

[5] = qHTS RealTime-Glo MT Cell Viability Assay in HEK293 cells - 24 hour (AID 1224886); further: nearly all actives have a fitted effect of over 50% in size; further: potency means the concentration at half of the fitted maximal effect
Summary of the method: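 Homogeneous bioluminescent viability format in HEK293 cells (600 cells/well). Following 5 h at 37 C/5% CO2, 23 nL compound was pintooled; the signal was measured repeatedly during 40 h incubation.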

[6] = qHTS RealTime-Glo MT Cell Viability Assay in HEK293 cells - 8 hour (AID 1224887); further: nearly all actives have a fitted effect of over 50% in size; further: potency means the concentration at half of the fitted maximal effect
Summary of the method: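 Measured as luminescence from the same continuously cultured HEK293 wells at successive time points (0, 8, 16, 24, 32, 40 h) after compound addition. Reagent present from seeding; dosing at 5 h; incubation 37 C.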

[7] = A CellTox Green Cytotoxicity Assay to monitor cytotoxicity in HEK293 cells - 16 hour (AID 1224888); further: nearly all actives have a fitted effect of over 35% in size
Summary of the method: as §2

[8] = qHTS RealTime-Glo MT Cell Viability Assay in HepG2 cells - 0 hour (AID 1224889); further: nearly all actives have a fitted effect of over 50% in size
Summary of the method: as §3

[9] = qHTS assay to identify small molecule antagonists of the estrogen receptor alpha (ER-alpha) signaling pathway using the BG1 cell line in the presence of 0.1 nM 17-beta-estradiol - cell viability counter screen (AID 1259241); further: nearly all actives have a fitted effect of over 40% in size
Summary of the method: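 Estradiol-stimulated (0.1 nM) VM7Luc4E2 cells exposed to compounds 22 hr; viability measured by fluorescence of cleaved CellTiter-Fluor substrate after 30 min.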

[10] = molecular target: Estrogen receptor (Homo sapiens) (UniProt P03372); assay: qHTS assay to identify small molecule antagonists of the estrogen receptor alpha (ER-alpha) signaling pathway using the BG1 cell line in the presence of 0.1 nM 17-beta-estradiol (AID 1259244); further: nearly all actives have a fitted effect of over 50% in size; further: potency means the concentration at half of the fitted maximal effect
Summary of the method: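 Seeding of stripped-serum-adapted VM7Luc4E2 cells, 24 h attachment, compound transfer, then 0.1 nM final 17beta-estradiol; after 22 h incubation, ONE-Glo reagent and luminescence reading.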

[11] = qHTS assay to identify small molecule phospholipidosis (PLD) inducers (AID 1259344; active means well fitted curve in the direction sought with a large enough effect; an effect the other way counts as inactive or inconclusive)
Summary of the method: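 Cells (HepG2, 900 per well) attach for 4 h, receive LipidTOX Red and compound together, incubate 24 h at 37 C, are fixed 30 min with paraformaldehyde/Hoechst, then imaged at one site per well.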

[12] = qHTS assay to identify small molecule HDAC inhibitors (AID 1259364); further: potency means the concentration at half of the fitted maximal effect;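 further: wild-type HCT-116 cells with endogenous class I/II HDAC activity; nearly all actives have a fitted effect of over 45% in size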
Summary of the method: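 After a 2 hr compound incubation (37C, 5% CO2), HCT-116 cells seeded at 1,500/well the day before received HDAC-Glo reagent; signal read as luminescence after 30 min at room temperature.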

[13] = qHTS assay to identify small molecule antagonists of the sonic hedgehog signaling (Shh) pathway - cell viability counter screen (AID 1259367); further: nearly all actives have a fitted effect of over 55% in size; further: potency means the concentration at half of the fitted maximal effect
Summary of the method: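 Cytotoxicity was assessed in parallel with Shh reporter activity by measuring live-cell protease fluorescence (CellTiter-Fluor) in NIH/3T3 cells stably carrying Gli1-Luc, treated with compound under conditioned medium stimulation for 23 hr plus 1 hr reagent incubation.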

[14] = qHTS assay to identify small molecule agonists of the sonic hedgehog signaling (Shh) pathway (AID 1259368; calls by dose curve;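 further: NIH/3T3-derived 3T3Gli1-Luc cells carrying a stable Gli1-driven firefly luciferase reporter; series mostly up to about 92 µM; nearly all actives have a fitted effect of over 15% in size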)
Summary of the method: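 Stable NIH/3T3 Gli1-Luc reporter clone; 24 hr cpd exposure after a 4 hr settling period; luminescence endpoint.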

[15] = A CellTox Green Cytotoxicity Assay to monitor cytotoxicity in HepG2 cells - 8 hour (AID 1224890); further: nearly all actives have a fitted effect of over 45% in size
Summary of the method: as §1

[16] = qHTS assay to identify small molecule antagonists of the androgen receptor (AR) signaling pathway using the MDA cell line in the presence of 0.5 nM R1881 - cell viability counter screen (AID 1259242); further: nearly all actives have a fitted effect of over 45% in size
Summary of the method: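 Human breast carcinoma MDA-kb2 cells, cultured without CO2, receive compounds alongside 0.5 nM (final) R1881 agonist. After 16 hr at 37C, viability is taken as live-cell protease signal.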

[17] = qHTS assay to identify small molecule HDAC inhibitors - cell viability counter screen (AID 1259365)
Summary of the method: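 After overnight seeding at 1,500 cells per well, wild-type HCT-116 cultures took up compounds in DMSO for 2hr at 37 C. Viable cell content came from luminescence with CellTiter-Glo.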

[18] = qHTS assay to identify small molecule agonists of the sonic hedgehog signaling (Shh) pathway - cell viability counter screen (AID 1259366); further: nearly all actives have a fitted effect of over 50% in size; further: potency means the concentration at half of the fitted maximal effect
Summary of the method: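 Same-well cytotoxicity read. Gli1-Luc reporter 3T3 cells; compounds 24hr, 37C/5% CO2; CellTiter-Fluor fluorescence.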

[19] = qHTS assay to identify small molecule antagonists of the sonic hedgehog signaling (Shh) pathway (AID 1259369; calls by dose curve; further: nearly all actives have a fitted effect of over 45% in size; further: potency means the concentration at half of the fitted maximal effect)
Summary of the method: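 Gli1 transcriptional reporter (firefly Luc) in NIH/3T3 background, conditioned-medium activated. 24hr exposure, luminescence endpoint.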

[20] = molecular target: Androgen receptor (Homo sapiens) (UniProt P10275); assay: qHTS assay to identify small molecule antagonists of the androgen receptor (AR) signaling pathway using the MDA cell line in the presence of 0.5 nM R1881 (AID 1259243); further: nearly all actives have a fitted effect of over 50% in size
Summary of the method: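 Cells: MDA-kb2 (MMTV-luc). Stimulus: 0.5 nM R1881. Time: 16 hr, 37C, no CO2. Detection: ONE-Glo luminescence after 30 min at RT.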

Measured: Potency

Chain of Estrogen receptor (Homo sapiens) (P03372 whole entry, looked up): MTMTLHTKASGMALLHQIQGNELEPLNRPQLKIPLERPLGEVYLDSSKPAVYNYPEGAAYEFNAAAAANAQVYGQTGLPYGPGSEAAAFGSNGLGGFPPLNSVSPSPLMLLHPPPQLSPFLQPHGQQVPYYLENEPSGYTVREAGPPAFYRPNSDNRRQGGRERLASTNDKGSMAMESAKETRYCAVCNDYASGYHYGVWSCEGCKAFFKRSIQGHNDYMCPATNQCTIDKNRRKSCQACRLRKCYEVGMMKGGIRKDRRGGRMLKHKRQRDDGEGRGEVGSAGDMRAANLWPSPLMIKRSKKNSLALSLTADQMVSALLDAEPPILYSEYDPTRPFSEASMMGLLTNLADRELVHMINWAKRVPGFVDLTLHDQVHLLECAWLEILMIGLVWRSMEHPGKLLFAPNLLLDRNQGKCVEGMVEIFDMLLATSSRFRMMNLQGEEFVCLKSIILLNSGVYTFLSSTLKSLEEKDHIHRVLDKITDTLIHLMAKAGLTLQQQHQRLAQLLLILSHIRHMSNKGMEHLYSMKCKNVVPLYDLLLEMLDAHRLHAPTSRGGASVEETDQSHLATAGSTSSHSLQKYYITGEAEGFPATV
Chain of Androgen receptor (Homo sapiens) (P10275 whole entry, looked up): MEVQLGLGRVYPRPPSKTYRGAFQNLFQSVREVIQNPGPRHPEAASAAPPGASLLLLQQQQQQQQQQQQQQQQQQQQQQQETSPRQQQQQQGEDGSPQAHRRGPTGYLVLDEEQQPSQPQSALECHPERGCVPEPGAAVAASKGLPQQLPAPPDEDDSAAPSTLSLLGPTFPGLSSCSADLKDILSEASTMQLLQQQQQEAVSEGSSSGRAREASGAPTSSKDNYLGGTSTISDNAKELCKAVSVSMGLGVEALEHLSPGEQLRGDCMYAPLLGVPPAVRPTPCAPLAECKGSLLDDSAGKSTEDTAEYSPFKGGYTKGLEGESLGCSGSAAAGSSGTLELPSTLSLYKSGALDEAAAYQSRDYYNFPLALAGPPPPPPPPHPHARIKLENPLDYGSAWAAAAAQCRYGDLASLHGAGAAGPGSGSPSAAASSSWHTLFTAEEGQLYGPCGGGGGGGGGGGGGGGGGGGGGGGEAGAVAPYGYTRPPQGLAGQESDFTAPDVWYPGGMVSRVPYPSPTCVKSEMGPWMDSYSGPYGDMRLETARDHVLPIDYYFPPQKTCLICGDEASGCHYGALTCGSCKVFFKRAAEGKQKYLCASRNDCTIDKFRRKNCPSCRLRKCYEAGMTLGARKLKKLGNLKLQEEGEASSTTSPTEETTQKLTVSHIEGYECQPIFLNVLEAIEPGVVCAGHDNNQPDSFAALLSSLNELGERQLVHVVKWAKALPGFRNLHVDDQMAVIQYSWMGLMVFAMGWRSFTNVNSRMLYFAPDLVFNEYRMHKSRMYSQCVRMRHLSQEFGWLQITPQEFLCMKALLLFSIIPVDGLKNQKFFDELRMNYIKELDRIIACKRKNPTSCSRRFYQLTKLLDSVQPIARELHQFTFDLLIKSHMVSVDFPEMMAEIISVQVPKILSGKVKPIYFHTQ

COc1ccc(CCN(C)CCCN2CCc3cc(OC)c(OC)cc3CC2=O)cc1OC
not listed: [15] | [16] | [17] | [18] | [19] | [20]
inactive: all other assays above

CCC(=O)OCc1ccc(OC)cc1
not listed: [9] | [10] | [11] | [19] | [20]
inactive: all other assays above

CC(C)C(=O)OCCOc1ccccc1
not listed: [11] | [15] | [20]
inactive: all other assays above

CCN(Cc1cccc(S(=O)(=O)O)c1)c1ccc(C(=C2C=CC(=[N+](CC)Cc3cccc(S(=O)(=O)O)c3)C=C2)c2ccccc2S(=O)(=O)[O-])cc1
active: [10] 12.2 µM | [12] 6.14 µM | [18] 27.4 µM | [13] 17.3 µM | [19] 3.08 µM
not listed: [9] | [11] | [16] | [17] | [20]
inactive: all other assays above

CC(C)(C(=O)c1cccnc1)c1cccnc1
not listed: [7] | [19] | [20]
inactive: all other assays above

O=C(O)c1ccc(O)cc1O
not listed: [10] | [11] | [14] | [15] | [17] | [20]
inactive: all other assays above

O=C(NC(Cc1cc(=O)[nH]c2ccccc12)C(=O)O)c1ccc(Cl)cc1 (stereo unspecified)
not listed: [7] | [20]
inactive: all other assays above

CCCCCCCC/C=C\CCCCCCCC(=O)OCCO
active: [6] 57.8 µM | [19] 36.2 µM
not listed: [8] | [11] | [20]
inactive: all other assays above

CCCCCCCC/C=C/C(=O)O
not listed: [9] | [10] | [11] | [20]
inactive: all other assays above

CC(C)c1ccc(C#N)cc1
active: [5] 17.4 µM
not listed: [7] | [11] | [20]
inactive: all other assays above

Oc1cccc2[nH]ccc12
not listed: [7] | [11] | [15]
inactive: all other assays above

CC(C)C(O)C(C)(C)CO (stereo unspecified)
active: [5] 0.801 µM | [10] 9.99 µM
not listed: [6] | [11] | [20]
inactive: all other assays above

O=C(O)CCCc1c[nH]c2ccccc12
active: [2] 15.5 µM
not listed: [6] | [10] | [11] | [20]
inactive: all other assays above

O=c1[nH][nH]c(=O)c2cc([N+](=O)[O-])ccc12
not listed: [7] | [11] | [14] | [20]
inactive: all other assays above
